In the library only some 3.9% were active in any assay of this set; here they are far more common.
PLC-gamma1 inh: blocks human PLC-gamma1 enzyme activity. purified PLC-gamma1, fluorogenic substrate, fluorescence. inhibition, % at 12.2 µM. 370,000 compounds, 0.84% hits. AID 720700; in the data active means inhibition above about 9.5%
AHR activator: activators of human aryl hydrocarbon receptor; P35869; AHR-responsive luciferase reporter cells, luminescence; activation, % at 5 µM; 320,000 compounds, 2.5% hits; in the data active means activation above about 47%
sPLA2-III inh: Blocks human group III sPLA2 activity | inhibition, % at 12.2 µM | 370,000 compounds, 0.56% hits | QFRET BODIPY PC-A2 liposome hydrolysis, fluorescence | AID 743126 | Q9NZ20;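 active means inhibition above mean plus 3 SD of compounds lying within the high and low control bounds, cut at about 19% in these data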
Target sequence (Q9NZ20 whole entry, looked up): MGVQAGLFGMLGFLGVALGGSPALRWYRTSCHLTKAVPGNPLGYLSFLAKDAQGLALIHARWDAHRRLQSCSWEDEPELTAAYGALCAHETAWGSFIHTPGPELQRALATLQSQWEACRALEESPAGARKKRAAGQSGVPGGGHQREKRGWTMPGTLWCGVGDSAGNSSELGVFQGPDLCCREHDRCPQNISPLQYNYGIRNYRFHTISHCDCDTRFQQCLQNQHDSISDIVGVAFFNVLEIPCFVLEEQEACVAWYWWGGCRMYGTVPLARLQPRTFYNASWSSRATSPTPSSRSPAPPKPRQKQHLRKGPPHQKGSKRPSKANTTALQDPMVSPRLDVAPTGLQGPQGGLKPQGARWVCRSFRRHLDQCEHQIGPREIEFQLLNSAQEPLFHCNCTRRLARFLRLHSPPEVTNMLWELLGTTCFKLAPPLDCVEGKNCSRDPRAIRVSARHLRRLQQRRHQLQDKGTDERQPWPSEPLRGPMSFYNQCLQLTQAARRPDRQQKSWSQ
HIF act: HIF pathway transcriptional activation; U2OS HRE-luciferase reporter, luminescence; normalized: DMSO 0%, desferrioxamine 100%; activation, % at 7.5 µM (by protocol); 300,000 compounds, 0.32% hits;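 active means mean activation of at least 10% of the iron chelator positive control signal, with at least half of replicates also reaching 10%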
Yeast superoxide: lowers age-related superoxide in aged yeast cells. superoxide response (% of plate mean), % at 10 µM. 330,000 compounds, 0.18% hits. AID 2690. S. cerevisiae aged cells, superoxide DHE fluorescence; active compounds read low;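 active means superoxide response under a set limit, about three screen SD below normal, cut at about 65% in these data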;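 further: yeast aged for seven days with compound at 30 °C before DHE staining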
PLCb3 inh: inhibitors of human phospholipase C beta3 | Q01970 | Purified PLC-beta3, fluorogenic substrate, fluorescence | inhibition, % at 12.2 µM | 370,000 compounds, 0.18% hits | AID 720704; in the data active means inhibition above about 11%
Numbers stand for hits.

How did Cn1cc(C(=O)C(=O)N2CCc3ccccc32)c2ccccc21 do in these assays?
PLC-gamma1 inh: inactive; AHR activator: 63; sPLA2-III inh: inactive; HIF act: inactive; Yeast superoxide: inactive; PLCb3 inh: inactive

How did CC(=O)N1CCN(C(C)=O)c2ccccc21 do in these assays?
PLC-gamma1 inh: inactive; sPLA2-III inh: inactive; PLCb3 inh: inactive

Results for Cc1ccc2nc(SCC(=O)N/N=C/c3ccco3)cc(C)c2c1 ?
PLC-gamma1 inh: inactive; AHR activator: inactive; sPLA2-III inh: inactive; HIF act: inactive; Yeast superoxide: inactive; PLCb3 inh: inactive

Results for Oc1c(CN2CCCCC2)cc(COCc2ccccc2)c2cccnc12 ?
PLC-gamma1 inh: inactive; AHR activator: inactive; sPLA2-III inh: inactive; HIF act: 132.0; Yeast superoxide: inactive; PLCb3 inh: inactive

How did Oc1cccc2ccc(/C=C/c3cccs3)nc12 do in these assays?
PLC-gamma1 inh: inactive; AHR activator: 70; sPLA2-III inh: inactive; HIF act: inactive; Yeast superoxide: inactive; PLCb3 inh: inactive

What do the screens show for `COc1ccc(CN(CCN2CCOCC2)C(=O)c2ccc(F)cc2Cl)cc1OC`?
PLC-gamma1 inh: inactive; sPLA2-III inh: inactive; PLCb3 inh: inactive

Results for Cc1ccc(NCC(=O)N/N=C/c2cccc(Br)c2)cc1 ?
PLC-gamma1 inh: inactive; AHR activator: 69.8; sPLA2-III inh: inactive; HIF act: inactive; Yeast superoxide: inactive; PLCb3 inh: inactive

Results for O=C1CCN(Cc2ccc(Cl)cc2Cl)C(=O)N1 ?
PLC-gamma1 inh: inactive; sPLA2-III inh: inactive; PLCb3 inh: inactive

What do the screens show for `Cc1ccc(NC(=O)c2ccc(NS(=O)(=O)c3ccc4[nH]c(=O)[nH]c4c3)cc2)nc1`?
PLC-gamma1 inh: inactive; AHR activator: inactive; sPLA2-III inh: inactive; HIF act: inactive; Yeast superoxide: inactive; PLCb3 inh: inactive

Results for Cn1c(SCC(=O)N2CCN(c3ccccc3)CC2)nnc1-c1ccncc1 ?
PLC-gamma1 inh: inactive; AHR activator: inactive; sPLA2-III inh: inactive; HIF act: inactive; Yeast superoxide: inactive; PLCb3 inh: inactive

How did CC(C)c1ccc(NC(=O)c2snc3ccc(Cl)cc23)cc1 do in these assays?
PLC-gamma1 inh: inactive; AHR activator: 55; sPLA2-III inh: inactive; HIF act: inactive; Yeast superoxide: inactive; PLCb3 inh: inactive

What do the screens show for `Cc1cc(NC(=O)CSc2ccc(-c3nc4cc(C)c(C)cc4[nH]3)cn2)no1`?
AHR activator: inactive; HIF act: inactive; Yeast superoxide: inactive

How did COc1ccccc1N1CCN(CCCNC(=O)C2CCCN(c3ncnc4c3nc3n4CCCCC3)C2)CC1 (configuration not stated) do in these assays?
PLC-gamma1 inh: inactive; AHR activator: inactive; sPLA2-III inh: inactive; HIF act: 134; Yeast superoxide: inactive; PLCb3 inh: inactive

How did CC(=O)Oc1c(Br)cc(N(C(C)=O)S(=O)(=O)c2ccccc2)c2ccccc12 do in these assays?
PLC-gamma1 inh: inactive; AHR activator: 48; sPLA2-III inh: inactive; HIF act: inactive; Yeast superoxide: inactive; PLCb3 inh: inactive

How did COc1ccccc1Nc1nccc(N(C)C)c1C#N do in these assays?
PLC-gamma1 inh: inactive; AHR activator: inactive; sPLA2-III inh: inactive; HIF act: inactive; Yeast superoxide: inactive; PLCb3 inh: inactive

What do the screens show for `CCOC(=O)CCc1c(C)nc2cc(-c3ccc(Cl)cc3)[nH]n2c1=O`?
PLC-gamma1 inh: inactive; AHR activator: inactive; sPLA2-III inh: inactive; HIF act: inactive; Yeast superoxide: inactive; PLCb3 inh: inactive

What do the screens show for `O=C1Nc2ccc(Cl)cc2/C1=C/C1CC=CCC1` (configuration not stated)?
PLC-gamma1 inh: inactive; AHR activator: inactive; sPLA2-III inh: inactive; HIF act: 394; Yeast superoxide: inactive; PLCb3 inh: inactive

How did Cc1cccc(/C(N)=N/OC(=O)c2cccc3ccccc23)c1 do in these assays?
PLC-gamma1 inh: inactive; AHR activator: 73; sPLA2-III inh: inactive; HIF act: inactive; Yeast superoxide: inactive; PLCb3 inh: inactive

How did Cc1cc(NC(=O)c2sc(Nc3ccc(F)cc3)nc2N)no1 do in these assays?
PLC-gamma1 inh: inactive; AHR activator: 56; sPLA2-III inh: inactive; HIF act: inactive; Yeast superoxide: inactive; PLCb3 inh: inactive

What do the screens show for `COCCn1c(SCC(=O)N2CCC(C)CC2)nc2c(c1=O)SCC2`?
PLC-gamma1 inh: inactive; AHR activator: inactive; sPLA2-III inh: inactive; HIF act: inactive; Yeast superoxide: inactive; PLCb3 inh: inactive

How did CCCc1ccc(NC(=O)C2CCN(c3cnccn3)CC2)cc1 do in these assays?
PLC-gamma1 inh: inactive; AHR activator: inactive; sPLA2-III inh: inactive; HIF act: inactive; Yeast superoxide: inactive; PLCb3 inh: inactive

What do the screens show for `O=C(C1=C[C@@H]2[C@H]3C(=O)N(c4ccc(Cl)cc4)C(=O)[C@H]3[C@@H](C(=O)c3ccc(Cl)cc3)N2C=C1)c1ccccc1`?
PLC-gamma1 inh: inactive; AHR activator: 50; sPLA2-III inh: inactive; HIF act: inactive; Yeast superoxide: inactive; PLCb3 inh: inactive

Results for C[C@@H]1CCCN1c1cccc2c1S(=O)(=O)N1CC[C@@H](C1)O2 ?
PLC-gamma1 inh: inactive; sPLA2-III inh: inactive; PLCb3 inh: inactive

What do the screens show for `COc1cc(NC(=O)c2ccc3c(c2)OCO3)c2ncccc2c1`?
PLC-gamma1 inh: inactive; AHR activator: 65.5; sPLA2-III inh: inactive; HIF act: inactive; Yeast superoxide: inactive; PLCb3 inh: inactive

How did CCN1C(C)=C(C)S/C1=C1\SC(=S)N(NC(C)=O)C1=O do in these assays?
PLC-gamma1 inh: inactive; AHR activator: inactive; sPLA2-III inh: inactive; HIF act: inactive; Yeast superoxide: inactive; PLCb3 inh: inactive

What do the screens show for `N#CC1=C(N)N2C(=C(C#N)C1c1ccccc1)Sc1ccccc12` (configuration not stated)?
AHR activator: 88.4; HIF act: inactive; Yeast superoxide: inactive

Results for COc1ccc(N=Cc2oc3ccc4ccccc4c3c2O)cc1 ?
PLC-gamma1 inh: inactive; AHR activator: 57.9; sPLA2-III inh: inactive; HIF act: inactive; Yeast superoxide: inactive; PLCb3 inh: inactive

What do the screens show for `COc1cccc(CNc2ccc(S(N)(=O)=O)cc2)c1OCc1ccccc1F`?
PLC-gamma1 inh: inactive; AHR activator: 48.3; sPLA2-III inh: inactive; HIF act: inactive; Yeast superoxide: inactive; PLCb3 inh: inactive

How did CC(=O)Oc1ccc([N+](=O)[O-])cc1N1C(=O)c2ccccc2C1=O do in these assays?
PLC-gamma1 inh: 12; AHR activator: inactive; sPLA2-III inh: inactive; HIF act: inactive; Yeast superoxide: inactive; PLCb3 inh: 12

What do the screens show for `CC(C)(C)OC(=O)C[C@H]1C/C=C\C[C@@H](CC(=O)N(CCO)Cc2ccccc2)C(=O)N2CCC[C@H]2COC1=O`?
PLC-gamma1 inh: inactive; AHR activator: inactive; sPLA2-III inh: inactive; Yeast superoxide: inactive; PLCb3 inh: inactive

How did O=C(O)C1CC=CCC1C(=O)N1CCN(c2nc(-c3ccccc3)c3ccccc3n2)CC1 (configuration not stated) do in these assays?
PLC-gamma1 inh: inactive; AHR activator: inactive; sPLA2-III inh: inactive; HIF act: inactive; Yeast superoxide: inactive; PLCb3 inh: inactive

What do the screens show for `Nn1c(SCC(=O)NC2CCCCC2)nnc1-c1n[nH]c2c1CCC2`?
PLC-gamma1 inh: inactive; sPLA2-III inh: inactive; PLCb3 inh: inactive

How did COCCn1c(SCC(=O)Nc2ccc(F)cc2)nc2c([nH]c3ccccc32)c1=O do in these assays?
PLC-gamma1 inh: inactive; AHR activator: inactive; sPLA2-III inh: inactive; HIF act: inactive; Yeast superoxide: inactive; PLCb3 inh: inactive
